Screening data deposited in PubChem by NMMLSC.
This is a sample that favours compounds with a hit; in the whole collection about 1.2% have one here.
RGS16-Gao – regulators of human RGS16-Galphao interaction. actives 0.38% (n = 220,000). AID 1441. bead-based flow cytometry RGS16-Galphao binding, fluorescence; actives lie on both sides. binding response (% of control), % at 10 µM; call rule not given here;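 further: Galphao activated by GDP with aluminum fluoride before binding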
Target sequence (O15492 whole entry, looked up): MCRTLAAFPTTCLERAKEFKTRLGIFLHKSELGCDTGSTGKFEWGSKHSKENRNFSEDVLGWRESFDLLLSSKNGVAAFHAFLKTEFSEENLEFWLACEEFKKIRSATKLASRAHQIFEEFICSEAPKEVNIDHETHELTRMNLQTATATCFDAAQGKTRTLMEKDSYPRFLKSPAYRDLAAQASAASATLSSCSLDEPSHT
Target sequence (P09471 whole entry, looked up): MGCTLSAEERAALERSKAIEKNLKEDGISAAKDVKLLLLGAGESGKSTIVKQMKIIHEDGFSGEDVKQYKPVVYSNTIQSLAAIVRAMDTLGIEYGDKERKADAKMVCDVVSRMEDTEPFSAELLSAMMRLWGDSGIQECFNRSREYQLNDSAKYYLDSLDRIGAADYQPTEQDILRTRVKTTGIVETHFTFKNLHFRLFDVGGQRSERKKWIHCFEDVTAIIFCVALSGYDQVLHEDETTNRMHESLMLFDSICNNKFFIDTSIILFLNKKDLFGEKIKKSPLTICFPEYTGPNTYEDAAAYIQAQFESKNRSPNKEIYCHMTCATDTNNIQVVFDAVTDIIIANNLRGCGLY
Avidin bead fluor – compound fluoresces at 488/530 nm on avidin beads; actives 0.38% (n = 220,000); fluorescence (KMESF) at 10 µM; compound fluorescence 488/530 nm, flow cytometry; active compounds read high; AID 1775; in the data active means fluorescence above about 47
GSH fluor – GSH bead compound fluorescence profile. AID 1776. GSH beads flow cytometry, compound fluorescence 488/530 nm; active compounds read high. fluorescence (KMESF) at 10 µM. actives 0.25% (n = 190,000); in the data active means fluorescence above about 89;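 further: glutathione beads carrying GST-tagged Bcl family fusion proteins plus one bare bead set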
RGS8-Gao – human RGS8-Galphao interaction regulation. multiplexed bead flow cytometry, RGS8-Galphao binding; actives lie on both sides. response (percent of control binding), % at 10 µM. actives 0.34% (n = 220,000). AID 1423; in the data active means response below about 60% or above about 140%; inactive means in between;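 further: Galphao activated as the GDP aluminium fluoride complex binding bead-coupled RGS8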
Target sequence (P09471 whole entry, looked up): as above
RGS7-Gao – modulates binding of RGS7 to human Galphao; P09471; Multiplexed bead flow cytometry; actives lie on both sides; binding response (% of control), % at 10 µM; actives 0.35% (n = 220,000); in the data active means binding response below about 49% or above about 150%; inconclusive means no clear call, values can overlap the other calls; inactive means in between;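 further: fluorescent Galphao held in activated GDP-AlF4 state binding bead-coupled RGS7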
RGS4-Gao reg – modulates binding of RGS4 to human Galphao; P09471; Multiplexed bead flow cytometry; actives lie on both sides; binding response (% of control), % at 10 µM; actives 0.33% (n = 220,000); in the data active means binding response below about 49% or above about 150%; inactive means in between;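 further: fluorescent Galphao activated with aluminum fluoride binding bead-coupled RGS4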
Hits are given with their value; - = inactive; ? = inconclusive; . = no result shown; [ ] = another dose, or the depositor's remark.

SMILES	RGS16-Gao	Avidin bead fluor	GSH fluor	RGS8-Gao	RGS7-Gao	RGS4-Gao reg
Cc1noc(C)c1-c1nc(CSc2ccccc2)no1	-	-	.	-	?	-
Cc1ccc(CNC(=O)COC(=O)c2cnc(C)cn2)cc1	-	-	-	-	?	-
Cc1cc(N2CCOCC2)c2c(N)c(C)cc(C)c2n1	-	61	-	-	-	-
N#CCCN(CCC#N)C(=S)NC1CC2C=CC1C2 (stereo unspecified)	-	-	.	-	?	-
COc1ccc(Cl)cc1S(=O)(=O)n1cnc2ccccc21	-	62	-	-	-	-
Cc1cc(C)c(S(=O)(=O)Cc2ccccc2)c(=O)[nH]1	-	-	-	-	-	-
O=C(O)C1C2C=CC(C2)C1C(=O)NCCc1cccc(Cl)c1 (stereo unspecified)	-	48	-	-	-	-
Cc1ccc(C(=O)Nc2ccc(S(=O)(=O)N3CCc4ccccc43)cc2)o1	-	-	-	-	-	-
O=C(C[n+]1ccccc1)Nc1ccc(Oc2ccccc2)cc1	-	-	-	-	-	-
C=CCn1c(SCC(=O)NC2CCCCC2)nnc1C1CCCCC1	-	60	-	-	-	-
O=C(c1cnn2c(C(F)(F)F)cc(-c3cccs3)nc12)N1CCN(C(c2ccccc2)c2ccccc2)CC1	-	-	126	-	-	-
Cc1onc(-c2c(Cl)cccc2Cl)c1NC(=O)N(C)N	-	49	.	-	?	-
CCCn1nnc(NC(=O)c2cccc(OCC(C)C)c2)n1	-	-	264	-	-	-
N#C/C(=C\c1ccc(N2CCOCC2)o1)C(=O)Nc1ccc(O)cc1	-	-	-	-	-	-
CC(=O)N1c2ccccc2NC2=C(C(=O)CCC2)C1c1cccnc1 (stereo unspecified)	-	49	-	-	-	-
CCN(CC)CCCNC(=O)CSc1nc2c(c(C(F)(F)F)n1)CCc1ccccc1-2	-	64	-	-	?	-
O=C(O[C@@H]1Cc2c(O)cc(O)cc2O[C@@H]1c1cc(O)c(O)c(O)c1)c1cc(O)c(O)c(O)c1	-	-	-	56	32	48
O=C(c1ccc(F)cc1)C(CCCCCC(CN1CCOCC1)C(=O)c1ccc(F)cc1)CN1CCOCC1 (stereo unspecified)	-	185	-	-	-	-
N#C/C(=C/c1ccc(N2CCCCC2)o1)C(=O)Nc1ccc(Cl)cc1	-	56	-	-	-	-
CCCOC(=O)Nc1sc2c(c1C(N)=O)CCCC2	-	-	-	-	-	-
CS(=O)(=O)N1CCN(c2ccc([N+](=O)[O-])c(NCc3ccc(Cl)cc3)c2)CC1	-	-	99	-	-	-
Cc1ccc(C2=NN(CC(=O)NCc3cccs3)C(=O)CC2)cc1	-	-	-	-	-	-
CC(C)N1CCc2c(sc(NC(=O)c3nc4ccccc4s3)c2C(N)=O)C1	-	-	-	-	-	-
CCOC(=O)/C=c1\s/c(=C\c2ccc3cc(OC)ccc3c2)c(=O)n1CC(=O)NCc1ccc2c(c1)OCO2	-	-	-	-	-	-
CC(C)CC(NC(=O)C(CC(C)C)NC(=O)OC(C)(C)C)C(N)=O (stereo unspecified)	-	-	-	-	-	-
SMILES	RGS16-Gao	Avidin bead fluor	GSH fluor	RGS8-Gao	RGS7-Gao	RGS4-Gao reg
Cc1ccc(/C=C/C(=O)O)cc1S(=O)(=O)N(CCO)CCO	-	-	-	-	-	-
CCN(CC)CCCN(Cc1cc2cc3c(cc2[nH]c1=O)OCCO3)C(=O)Nc1ccccc1	-	54	-	-	-	-
COCC(C)n1c(SCC(=O)c2cc(C)n(C)c2C)nc2ccccc2c1=O (stereo unspecified)	-	-	-	-	-	-
COC(=O)CSc1nsc(SCC(=O)OC)c1C#N	-	52	-	-	-	-
CCCCSCc1ccc(C(=O)O)o1	-	-	131	-	-	-
Cc1ccc(S(=O)(=O)n2[nH]c(=O)c(CCO)c2C)cc1	-	-	-	-	-	-
COc1ccccc1-c1cc(C(=O)NCc2ccccc2)no1	-	48	-	-	-	-
COc1cc(NC2c3ncccc3C(=O)N2Cc2ccco2)cc(OC)c1OC (stereo unspecified)	-	-	-	-	-	-
O=C(Cc1ccccc1[N+](=O)[O-])NCc1ccc(Cl)cc1Cl	-	-	-	-	-	-
Cc1cc(N2CCOCC2)nc(NCc2ccccc2)n1	-	-	259	-	-	-
c1coc(CNC2CCCCC2)c1	-	-	-	-	-	-
O=C(O)C(Cc1cc2ccccc2[nH]1)N1C(=O)C2CC=C(Cl)CC2C1=O (stereo unspecified)	-	-	117	-	-	-
O=C(c1ccccc1)N1CN2CN(C(=O)c3ccccc3)CC([N+](=O)[O-])(C2)C1	-	-	-	-	-	-
O=C(Cc1n[nH]c(=O)[nH]c1=O)N/N=C/c1ccccc1	-	-	-	-	-	-
O=C(O)c1ccc2c(c1)C(=O)N(N1C(=O)c3ccccc3C1=O)C2=O	-	-	111	-	-	-
COc1ccc2nc(N/C(N)=N/C(=S)Nc3cccc(C)c3)nc(C)c2c1	.	.	-	.	.	.
CCOC(=O)c1[nH]c(C)c(C(=O)C(C)C)c1C	-	-	-	-	-	-
c1ccc2sc(Cc3nnc4n3CCCCC4)nc2c1	-	88	-	-	-	-
Cc1ccc2c(c1)NC(=O)C(CC(=O)NCc1ccc(F)cc1)O2 (stereo unspecified)	-	-	-	-	-	-
COc1ccc(/C=N/n2c(N)c(S(=O)(=O)c3cccs3)c3nc4ccccc4nc32)cc1OC	-	47	-	-	-	-
O=C(NC(=S)NC(c1ccccc1)c1ccncc1)c1ccccc1 (stereo unspecified)	-	-	-	-	-	-
N#Cc1nc(COc2ccc(-c3ccccc3)cc2)oc1NCCCN1CCOCC1	-	233	-	-	-	-
COc1cc(C(=O)NNC(=S)NC(=O)c2ccc(Cl)cc2)cc(OC)c1OC	-	-	446	-	-	-
CCCc1nnc(NC(=O)c2cn(CC)c3cc(N4CCN(C)CC4)c(F)cc3c2=O)s1	-	-	.	-	?	-
CCOc1ccccc1OCC(=O)Nc1nnc(C)s1	-	117	-	-	-	-
Cn1cc([N+](=O)[O-])c(C(=O)NCc2cc3cc(Cl)ccc3[nH]2)n1	-	-	-	-	-	-
Cc1ccc(OCCN2C(=O)c3ccccc3C2=O)cc1	-	-	-	-	-	-
COc1ccc(CCN=C(N)NS(=O)(=O)c2ccc3ccccc3c2)cc1	-	-	-	-	-	-
COc1ccc(F)cc1S(=O)(=O)N1CC(C)CC(C)C1 (stereo unspecified)	-	-	-	-	-	-
FC(F)(F)c1ccc(-n2ccnc2)nc1	-	-	265	-	-	-
